Key:
Details in all cases: concentration: 1 μM, replicates: in singlicate; n = 1
TIE1 = test system: TIE1
TIE2 = test system: T1, TIE2
T1 construct: gene TEK

TLK1 = test system: TLK1
TLK2 = test system: TLK2
TNIK = test system: TNIK
TNK1 = test system: TNK1
TNK2 = test system: TNK2
TNNI3K = test system: TNNI3K
TRKA = test system: T2, TRKA
T2 construct: gene NTRK1

TRKB = test system: TRKB
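Also: KINOMEscan kinase panel screen.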

SMILES | %Inh (TIE1) [%] | %Inh (TIE2) [%] | %Inh (TLK1) [%] | %Inh (TLK2) [%] | %Inh (TNIK) [%] | %Inh (TNK1) [%] | %Inh (TNK2) [%] | %Inh (TNNI3K) [%] | %Inh (TRKA) [%] | %Inh (TRKB) [%]
Nc1nc(-c2ccc3c(N)n[nH]c3c2)cc(N2CCCCC2)n1 [GSK2228768] | 6 | 0 | 0 | 0 | 0 | 0 | 13 | 0 | 0 | 0
Fc1cccc(COc2ccc(Nc3ncnc4cc[nH]c34)cc2Cl)c1 | 0 | 5 | 25 | 12 | 11 | 0 | 27 | 5 | 2 | 17
O=c1cc(N2CCOCC2)nc2n(Cc3cccc(Cl)c3)ccn12 [GSK2296823] | 16 | 0 | 0 | 0 | 0 | 0 | 28 | 1 | 0 | 0
CNc1nccc(-c2c(-c3ccc(F)cc3)ncn2C2CCN(C)CC2)n1 [SB-222903] | 0 | 0 | 0 | 0 | 21 | 25 | 0 | 0 | 20 | 0
COC(=O)c1cccc(NC(=O)NCCNc2ccnc(Nc3ccc(F)cc3)n2)c1 [GSK1379883] | 0 | 0 | 1 | 0 | 0 | 0 | 14 | 0 | 19 | 0
CCCc1ccc(S(=O)(=O)NC2CCN(c3ccnc(Nc4ccc(OC)cc4)n3)C2)cc1 (stereo not shown) [GSK1379737] | 34 | 0 | 0 | 0 | 0 | 0 | 11 | 6 | 0 | 23
Cc1ccc(NC(=O)c2cccc(C#N)c2)cc1-c1ccc(C(=O)Nc2ccncc2)cc1 [GSK1398463] | 11 | 21 | 0 | 0 | 13 | 16 | 21 | 29 | 0 | 0
FC(F)(F)c1ccc(-c2nn3ncccc3c2-c2ccnc(Nc3cccc(C(F)(F)F)c3)n2)cc1 [GW828205] | 0 | 52 | 0 | 8 | 0 | 0 | 0 | 0 | 0 | 0
COC(=O)c1c(-c2ccccc2)c2cc(Cl)ccc2c(=O)n1Cc1ccc(S(C)(=O)=O)cc1 | 4 | 0 | 19 | 0 | 4 | 0 | 0 | 19 | 0 | 0
Oc1ccc2ncnc(Nc3ccc(OCc4ccccc4)cc3)c2c1 [GI262866] | 19 | 0 | 0 | 0 | 0 | 0 | 4 | 77 | 0 | 0
